PubChem BioAssay (EPA / NIEHS)
Records with an inconclusive call do not appear. Active and inactive are the calls of the source. Rule for the calls: active = hit-call score of the fitted dose curve at least 0.9, where 1 is the maximum; inconclusive = response in the unintended direction; inactive = score below 0.9.

read-out: alkyl and aryl transferase (GSTA2), GSTA2 (gene 2939); assay: CLD_GSTA2_48hr: CellzDirect (CLD) Gene Expression Assay for alkyl and aryl transferase (GSTA2) at 48 hours (AID 2283708);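 note: active means mRNA induction above DMSO vehicle baseline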
Procedure: CLD_48hr is a cell-based, multiplexed-readout assay that uses hepatocyte, a human liver primary cell, with measurements taken at 48 hours after chemical dosing in a 96-well plate.CLD_GSTA2_48hr is one of 16 assay component(s) measured or calculated from the CLD_48hr assay. It is designed to make measurements of mRNA induction, a form of inducible reporter, as detected with chemiluminescence signals by Quantitative Nuclease Protection Assay (qNPA) technology.Data from the assay component CLD_GSTA2_48hr was analyzed at the endpoint, CLD_GSTA2_48hr, in the positive analysis fitting direction relative to DMSO as the negative control and baseline of activity. Using a type of inducible reporter, gain-of-signal activity can be used to understand changes in the reporter gene as they relate to the gene GSTA2. Furthermore, this assay endpoint can be referred to as a primary readout. To generalize the intended target to other relatable targets, this assay endpoint is annotated to the transferase intended target family, where subfamily is alkyl and aryl transferase.
Human hepatocyte cultures were treated daily for two consecutive days with fresh dosing solutions containing appropriate concentrations of the 320 ToxCast chemicals (chemical identities were blinded to CellzDirect and other ToxCast collaborators), vehicle control (0.2% DMSO), and positive control inducers as summarized in Table 1. […] These replicate data, coupled with internal replicates designed within the blinded ToxCast chemical library, provided additional data to evaluate interindividual differences between hepatocyte preparations and their potential impact on chemical profiles.Cell morphology and integrity were evaluated using phase-contrast microscopy as an indicator of hepatocyte cell health (Tyson & Green, 1987). Cultures for each treatment group (i.e., media, vehicle [0.2% DMSO], positive control inducers [multiple concentrations], and the ToxCast chemicals [multiple concentrations]) were observed and cell morphology was assessed relative to vehicle control cultures at each harvest time point (0, 6, 24, or 48 h). […] Images were evaluated at the conclusion of the study to assess changes in cell integrity and account for the effects of chemical exposure on uncharacteristic changes in concentration-dependent gene expression profiles. The results from these determinations of apparent cytotoxicity were annotated (yes/no) alongside the corresponding qNPA data for reference.At the conclusion of each treatment period, hepatocyte cultures (96-well) were washed with 1 volume of HBSS, lysed by addition of 25 ul ArrayPlate lysis buffer (HTG, Tucson, AZ), and 70 ul/well of Denaturation Oil, denatured by incubation at 95C for 10 min, and frozen at approximately -70C until analysis by nuclease protection assay (qNPA) (Roberts et al., 2007). For qNPA analysis, cell lysates were thawed at 50C for approximately 30 min, qNPA probes were added, and samples were incubated at 95C for 10 min to begin the detection process by denaturing the target RNA, dissociating the duplexes and secondary structure hybridization. At the conclusion of the hybridization period, S1 nuclease reagent was added to each sample to digest all nonprotected nucleotides at 50C for 60-90 min. At the conclusion of the S1 nuclease digestions, all reactions were stopped by transfer of all the samples to fresh plates containing stop solution and incubated at 95C for 15 min to deactivate the enzyme, dissociate the mRNA/ DNA probe heterodimers, and hydrolyze the resulting single stranded mRNA, leaving a stoichiometric amount of single-stranded DNA nuclease protection probe, unmodified in sequence, as the only intact oligonucleotide left in the sample. Neutralization solution was subsequently applied to cooled (room temperature) plates, and samples were transferred to ArrayPlates for overnight incubations at 50Cto allow probes to be captured onto programmed locations on the ArrayPlates. […]

Structure (SMILES)	AC50	outcome
CCCCOCN(C(=O)CCl)c1c(CC)cccc1CC	20 µM (active)	
N#CN=C1SCCN1Cc1ccc(Cl)nc1		inactive
Cc1c(COC(=O)[C@@H]2[C@H](/C=C(\Cl)C(F)(F)F)C2(C)C)cccc1-c1ccccc1		inactive
CCCCC(C#N)(Cn1cncn1)c1ccc(Cl)cc1 (stereo not given)		inactive
CCCCC(O)(Cn1cncn1)c1ccc(Cl)cc1Cl (stereo not given)		inactive
COc1cc(Cl)c(OC)cc1Cl		inactive
COP(=S)(OC)SCn1nnc2ccccc2c1=O		inactive
COCC(C)N(C(=O)CCl)c1c(C)csc1C (stereo not given)	32.1 µM (active)	
CC1(C)C(C(=O)OC(C#N)c2cccc(Oc3ccccc3)c2)C1(C)C (stereo not given)		inactive
OC(c1ccc(Cl)cc1)(c1ccc(Cl)cc1)C(Cl)(Cl)Cl		inactive
CC(C)N1C(=O)N(c2ccccc2)CSC1=NC(C)(C)C		inactive
C=CCOC(=O)C(C)(C)OC(=O)c1cc(-n2c(=O)cc(C(F)(F)F)n(C)c2=O)ccc1Cl		inactive
CC(C)Nc1nc(Cl)nc(NC(C)C)n1		inactive
COC(=O)c1c(C(F)F)nc(C(F)(F)F)c(C2=NCCS2)c1CC(C)C	20 µM (active)	
CC(C)N1C(=O)c2ccccc2NS1(=O)=O		inactive
O=c1n(Cl)c(=O)n(Cl)c(=O)n1Cl		inactive
CO/N=C(/C1=NOCCO1)c1ccccc1Oc1ncnc(Oc2ccccc2Cl)c1F		inactive
Cc1ccc(N=CN(C)C=Nc2ccc(C)cc2C)c(C)c1		inactive
CC(C)=CC1C(C(=O)OCc2coc(Cc3ccccc3)c2)C1(C)C (stereo not given)		inactive
CN=C=S		inactive

Structure (SMILES)	AC50	outcome
CC(C)(C)C(=O)C(Oc1ccc(Cl)cc1)n1cncn1 (stereo not given)		inactive
CS(=O)(=O)c1ccc(C(=O)C2C(=O)CCCC2=O)c([N+](=O)[O-])c1		inactive
CCNC(=O)NC(=O)C(C#N)=NOC		inactive
CCCC(=NOCC)C1=C(O)CC(CC(C)SCC)CC1=O (stereo not given)		inactive
CNC(=O)N(C)c1nnc(C(C)(C)C)s1		inactive
COc1ccc(-c2ccccc2)cc1NNC(=O)OC(C)C		inactive
CCCN(CC)CC1COC2(CCC(C(C)(C)C)CC2)O1 (stereo not given)		inactive
O=C(O)c1c(Cl)ccc2cc(Cl)cnc12		inactive
CCSC(=O)N1CCCCCC1		inactive
Clc1nc(Cl)nc(Nc2ccccc2Cl)n1		inactive
CNC(=O)Oc1cccc2ccccc12		inactive
CS(=O)(=O)c1cc(C(F)(F)F)ccc1C(=O)c1cnoc1C1CC1		inactive
COP(=O)(OC)O/C(C)=C/C(=O)N(C)C		inactive
COP(=S)(OC)Oc1ccc([N+](=O)[O-])c(C)c1		inactive
Cn1c(-c2ccccc2)cc(-c2ccccc2)[n+]1C	2.83 µM (active)	
CCN(CC)C(=O)C(C)Oc1cccc2ccccc12 (stereo not given)		inactive
CSC(=O)c1c(C(F)F)nc(C(F)(F)F)c(C(=O)SC)c1CC(C)C	11.8 µM (active)	
COC(=O)NC(=S)Nc1ccccc1NC(=S)NC(=O)OC		inactive
O=C1C2CC=CCC2C(=O)N1SC(Cl)(Cl)Cl (stereo not given)		inactive
Clc1cccc(C(Cl)(Cl)Cl)n1		inactive
